# From PubChem BioAssay
# PLCg1 inh = PLC-gamma1 enzyme inhibitors, primary screen, biochemical, fluorescence, purified enzyme; fluorogenic substrate; inhibition, % at 12.2 µM; actives 0.84% (n = 370,000); AID 720700, 2013; in the data active = inhibition above about 9.5%
# HGIII-sPLA2 inh = human group III sPLA2 inhibitors, primary screen, biochemical, QFRET, BODIPY PC-A2 liposome substrate; inhibition, % at 12.2 µM; actives 0.56% (n = 370,000); QFRET BODIPY PC-A2 liposome hydrolysis, fluorescence;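 active = inhibition above mean plus 3 SD of compounds lying within the high and low control bounds, cut at about 19% in these data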;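 note: 0% = median of test compound wells and 100% = no enzyme DMSO wells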
# Target sequence (Q9NZ20 whole entry, looked up): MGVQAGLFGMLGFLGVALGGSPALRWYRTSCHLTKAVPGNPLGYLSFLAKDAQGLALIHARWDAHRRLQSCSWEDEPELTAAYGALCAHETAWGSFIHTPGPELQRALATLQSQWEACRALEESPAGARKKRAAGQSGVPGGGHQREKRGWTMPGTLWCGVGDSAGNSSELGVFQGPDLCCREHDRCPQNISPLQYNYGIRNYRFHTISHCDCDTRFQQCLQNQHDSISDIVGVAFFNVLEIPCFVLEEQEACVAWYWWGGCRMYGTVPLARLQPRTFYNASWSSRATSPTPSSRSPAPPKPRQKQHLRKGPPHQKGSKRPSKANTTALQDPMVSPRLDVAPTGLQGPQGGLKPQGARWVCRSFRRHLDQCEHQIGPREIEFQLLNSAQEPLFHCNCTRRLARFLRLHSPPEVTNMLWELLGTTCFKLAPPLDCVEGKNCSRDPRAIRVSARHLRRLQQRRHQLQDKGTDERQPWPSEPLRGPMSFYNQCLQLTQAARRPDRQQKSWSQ
# DAGLB inhibitor = DAGLB lipase inhibitors, primary screen, biochemical, fluorescence, HTS; inhibition, % at 5.17 µM; HEK293T DAGLB membrane lysate, EnzChek fluorogenic substrate; actives 0.059% (n = 340,000); in the data active = inhibition above about 34%;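 note: 0% = enzyme with vehicle and 100% = wells lacking enzyme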
# PLC-beta3 inh = human PLC-beta3 inhibitors, primary screen, biochemical, fluorescence. AID 720704, 2013. actives 0.18% (n = 370,000). inhibition, % at 12.2 µM. 1-phosphatidylinositol 4,5-bisphosphate phosphodiesterase beta-3 (Homo sapiens), Q01970. Purified PLC-beta3, fluorogenic substrate; in the data active = inhibition above about 11%;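 note: 0% = median of compound wells on plate and 100% = full blocker control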
# hGIII sPLA2 conf = human group III sPLA2 inhibitors, confirmation, biochemical, QFRET, triplicate; shares compounds with HGIII-sPLA2 inh; recombinant hGIII-sPLA2, BODIPY PC-A2 QFRET fluorescence; inhibition, % at 12.2 µM; actives 34% (n = 2,000); AID 743280, 2014;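 active = mean inhibition across triplicates above the hit cutoff set in the earlier primary screen, cut at about 19% in these data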;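 note: 0% = enzyme with DMSO and 100% = DMSO wells lacking enzyme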
# 535nm interf = 535nm fluorescence optical interference, confirmation, artefact control for HGIII-sPLA2 inhibitor project, biochemical, QFRET; shares compounds with HGIII-sPLA2 inh; BODIPY FL product fluorescence interference; inhibition, % at 12.2 µM; actives 8.5% (n = 2,000); AID 743282, 2014;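 active = average inhibition above the solvent-only control mean plus 3 SD, cut at about 6% in these data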;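 note: 0% = DMSO with substrate plus product and 100% = DMSO with substrate alone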
# BODIPY interf DR = 535nm fluorescence optical interference, dose response, artefact control for HGIII-sPLA2 inhibitor project, biochemical, QFRET; BODIPY FL product fluorescence interference, cell-free; 240 tested, under 10 active; IC50, µM; shares compounds with HGIII-sPLA2 inh;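 active = IC50 at or below 10 µM; inactive = IC50 above 10 µM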
# The depositor's hits bear a star; / = no result shown. The list is not random: actives were taken first. Their share in the collection is about 1.5%.
SMILES,PLCg1 inh,HGIII-sPLA2 inh,DAGLB inhibitor,PLC-beta3 inh,hGIII sPLA2 conf,535nm interf,others
CCN(CC(=O)Nc1ccc(OC)cc1)CC(=O)Nc1ccc(Br)cc1F,0,-15,2,-3,/,/,
CC1(C(=O)NS(=O)(=O)C2CC2)CCN(C(=O)c2c(F)cccc2F)C1 (stereo not drawn),0,20*,/,0,3,2,
O=C(OCc1cn(Cc2ccc(F)cc2)nn1)N1CCCC1,8,15,/,6,/,/,
Cc1nn(C)c(-c2n[nH]c(=S)n2Cc2ccco2)c1Cl,-5,20*,1,-4,22*,-1,
O=C(NCC(c1cccs1)N1CCOCC1)c1cc([N+](=O)[O-])ccc1Cl (stereo not drawn),3,19*,-3,0,0,-4,
COC(=O)[C@]12C[C@H](CC(=O)NCCc3ccccc3OC)C(=O)N(CCc3ccc(OC)c(OC)c3)C1=C[C@H](C(C)(C)C)O[C@@H]2C,0,-18,/,0,/,/,
C[C@@H]1CCCCO[C@@H](CN(C)Cc2ccccc2)[C@@H](C)CN([C@H](C)CO)C(=O)c2cc(N(C)C)ccc2O1,-19,24*,2,-30,10,-18,
CC(NC(=O)/C(C#N)=C/c1ccco1)c1ccccc1 (stereo not drawn),6,20*,2,-4,0,-3,
CCOc1ccc(CSC(=N)N)cc1[N+](=O)[O-],1,22*,1,3,2,0,
COc1ccccc1C1Nc2cccc3cccc(c23)N1,-12,21*,11,-16,34*,12*,
Cc1nn(-c2ccccc2)c2sc(C(=O)NCc3ccc4c(c3)OCO4)cc12,3,-15,/,-2,/,/,
Cc1cc(C)c2nc(NNC(=O)c3ccc(S(=O)(=O)N4CCCC(C)C4)cc3)sc2c1 (stereo not drawn),-259,36*,-2,-317,46*,6.5*,
COC(=O)[C@]12C[C@H](CC(=O)NCC3CCCCC3)C(=O)N(Cc3ccc(Cl)cc3Cl)C1=C[C@H](C1CCCC1)O[C@@H]2C,2,-3,/,2,/,/,
Cc1cc(-c2nc3ncccc3o2)ccc1NC(=S)NC(=O)c1ccco1,-168,21*,-3,-208,8,-22,
C=CCN(CC#Cc1ccccc1)CC=C,2,1,/,6,/,/,
O=C(/C=C/c1cccs1)NC(=S)NNC(=O)Cc1cccs1,-37,29*,2,-44,39*,-7,BODIPY interf DR=>122
CC(c1ccccc1)N(NC(=O)C(O)(c1ccccc1)c1ccccc1)C(=O)c1ccccc1 (stereo not drawn),-1,22*,10,-1,13,-19,
CCOC(=O)C1=C(C)NC(=O)NC1c1ccc(N(C)C)cc1 (stereo not drawn),-5,3,2,-5,/,/,
Cn1c(=O)c(C(=O)NNC(=O)c2ccccc2Br)c(O)c2ccccc21,-2,30*,13,-14,2,4,
CNC(=S)N/N=C/c1cc(Br)cc(Br)c1O,-340,44*,17,-386,51*,5,BODIPY interf DR=>122
COC(c1ccccc1)c1nnc(CCC(=O)NC2CCCCC2)o1 (stereo not drawn),1,-2,0,1,/,/,
COc1ccccc1C(=O)OCn1nnc2ccccc2c1=O,-2,5,4,0,/,/,
O=c1c(-c2ccnn2-c2ccc(F)cc2)cnc2n1CCS2,-1,2,2,0,/,/,
Cc1ccc(C)c(NC(=O)NNC(=O)c2cc3ccccc3cc2O)c1,-86,22*,6,-140,22*,3,
CCN(CC)CC(=O)NCc1cc(-c2ccc(OC)cc2)no1,2,5,-4,1,/,/,
SMILES,PLCg1 inh,HGIII-sPLA2 inh,DAGLB inhibitor,PLC-beta3 inh,hGIII sPLA2 conf,535nm interf,others
CCCNC(=S)N(Cc1cc2cc(C)ccc2n2nnnc12)CC(C)(C)CN(C)C,1,8,-1,-2,/,/,
CCCCCCCCCCCCCCCC[n+]1ccc(C(N)=O)cc1,6,-5,4,5,/,/,
CC(C)C[C@H]1COc2cc(Br)ccc2S(=O)(=O)N1Cc1cn(CCC2OCCO2)nn1,7,-2,/,2,/,/,
Oc1ccccc1C1=NCCNC(C(F)(F)F)=C1,-1,3,-1,2,/,/,
OC(COCc1ccc(Cl)cc1)CN1CCN(CC(O)COCc2ccc(Cl)cc2)CC1 (stereo not drawn),0,-1,1,0,/,/,
COCCCNC(=S)N/N=C/c1ccc2c(c1)OCO2,9,24*,/,2,12,-3,
CCC(=O)Nc1ccc(OC)cc1OC,2,7,4,4,/,/,
c1ccc(N2CCN(c3ccccc3)C2c2cccnc2)cc1,5,24*,-2,4,4,-12,
CC(C)(C)c1ccc(C#C[C@@H]2C=C[C@@H](O)[C@@H](CO)O2)cc1,1,20*,/,3,-2,-12,
COc1cc(C(=O)NCc2ccccc2)ccc1OC(F)F,-3,4,-4,-1,/,/,
CCc1ccc2cccc3c2c1N=CN3C,-5,22*,2,-15,22*,4,
Cc1ccccc1CNC(=O)C1CCCN(c2ncccn2)C1 (stereo not drawn),-12,-1,/,-9,/,/,
CC(C)OC(=O)c1c(N)sc2c1CCCC2,2,20*,0,0,18,-4,
O=C(CNC(=O)c1ccco1)Nc1ccc(N2CCCCCC2)cc1,-1,22*,3,-14,12,0,
CN1CCCN(C(=O)CN2C(=O)CC(C)(C)S(=O)(=O)c3ccccc32)CC1,1,-2,/,2,/,/,
Cc1cc(N(C)C)ccc1N=Nc1ccc(N)cc1,4,26*,31,-4,38*,18*,
S=c1[nH]nc(Cc2cccc3ccccc23)o1,-1,24*,4,-6,14,3,
N=c1c2c(ccn1CCCc1ccccc1)Oc1ccc3ccccc3c1C2c1ccccc1 (stereo not drawn),3,-4,/,-2,/,/,
CCC(NC(=O)c1cccc2c1C(=O)N(Cc1cccnc1)C2)c1ccccc1 (stereo not drawn),2,7,/,4,/,/,
CCn1cc(C(=O)N2CCc3ccccc32)c(=O)c2cc(S(=O)(=O)N3CCOCC3)ccc21,-2,-3,-1,1,/,/,
